# RE007 growth inh – less growth of the S. pombe RE007 Vpr strain. Potency, µM (doses to about 92.2 µM), without a hit: at the top dose activity change, negative = less growth, usual class: inhibitors. AID 651644. 360,000 tested, 0.21% active. S. pombe RE007 Vpr strain, BacTiter-Glo ATP luminescence, 24 h; active means well fitted falling curve with a large enough effect; inconclusive means small, poorly fitted or top-dose-only effect; inactive means no such curve, though single readings can be large or run the other way; further: potency means the concentration at half of the fitted maximal effect; on the % scale 0 is the no-effect control and ±100 the full control effect; nearly all actives have a fitted effect of over 50% in size
#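 Fission yeast RE007 carrying one integrated HIV-1 vpr copy, seeded at OD 0.01 in PMG+AL medium with 23 nL pinned compound. Grown 24 h at 30 degrees; viability read by BacTiter-Glo luminescence after 5 min.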
# LmPK inh – inhibitors of Leishmania mexicana pyruvate kinase; purified LmPK, Kinase-Glo ATP luminescence, 1 h; 290,000 tested, 0.37% active; Potency, µM (top dose mostly 57.5 µM), for the others: at the highest dose activity change, negative = inhibition, actives largely listed as inhibitors; AID 1721; Q27686; further: potency means the concentration at half of the fitted maximal effect; on the % scale 0 is the no-effect control and ±100 the full control effect
#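 Purified LmPK (0.1 nM) converted ADP (0.1 mM) to ATP with PEP (0.5 mM) in imidazole buffer pH 7.2 with KCl and MgCl2, 1 h at room temperature. ATP was read by Kinase-Glo luminescence; data normalized to uninhibited and no-enzyme controls.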
# Cycloheximide cs – affects cycloheximide protein synthesis inhibition readout, counter-screen | max response, % | AID 2314 | cell reporter, cycloheximide protein synthesis inhibition counterscreen | 300,000 tested, 12% active; in the data active means max response mostly above about 13%, no sharp cut-off; inactive means mostly below about 14%; further: read at 38.3 µM for the half of the compounds with a filed dose; 0% is about no effect
# Giardia FBPA inh-1 – Giardia lamblia aldolase inhibition; purified Giardia FBPA; 290,000 tested, 0.71% active; AID 2451; A8B2U2; Potency, µM (highest dose often 59.6 µM), for inactives: at the highest dose activity, negative = inhibition, usual class: inhibitors; further: potency means the concentration at half of the fitted maximal effect; on the % scale 0 is the no-effect control and ±100 the full control effect; nearly all actives have a fitted effect of over 55% in size
# Target sequence (A8B2U2 whole entry, looked up): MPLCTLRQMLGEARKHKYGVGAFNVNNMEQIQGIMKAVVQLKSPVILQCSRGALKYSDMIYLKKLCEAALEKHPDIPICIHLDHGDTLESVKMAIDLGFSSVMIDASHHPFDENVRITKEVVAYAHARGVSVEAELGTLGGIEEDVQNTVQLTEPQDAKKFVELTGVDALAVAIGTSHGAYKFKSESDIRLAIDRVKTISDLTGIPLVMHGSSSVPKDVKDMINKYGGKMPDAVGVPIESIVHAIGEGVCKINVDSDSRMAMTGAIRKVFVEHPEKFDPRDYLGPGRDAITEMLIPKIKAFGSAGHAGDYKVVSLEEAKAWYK
#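 Giardia FBPA (40 nM reagent) was preincubated 10 min at RT with compound (up to 57.5 uM final), then substrate plus GAPDH/TPI/NAD/arsenate coupling system with diaphorase/resazurin was added; resorufin fluorescence (525/598 nm) was read after 20 min.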
# Shiga inhibitor – blocks Shiga toxin action in Vero cells; 290,000 tested, 9.2% active; AID 2315; inhibition, % at 38.7 µM; Vero cells, Shiga toxin protein synthesis inhibition reporter; in the data active means inhibition mostly above about 28%, no sharp cut-off; inactive means mostly below about 43%; further: 0% is about no effect
# Tb PYK inh – T. brucei pyruvate kinase inhibition; Potency, µM (doses to about 76.8 µM), without a hit: at the top dose activity, negative = inhibition, usual class: inhibitors; TbPYK enzyme, Kinase-Glo Plus ATP luminescence, 45 min; Q57TT1; 410,000 tested, 0.12% active; further: potency means the concentration at half of the fitted maximal effect; on the % scale 0 is the no-effect control and ±100 the full control effect; nearly all actives have a fitted effect of over 50% in size
#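 Quantitative HTS: titrated library compounds versus trypanosomal pyruvate kinase in TEA buffer (pH 7.2) containing KCl, MgCl2, BSA and Tween-20. Reactions were initiated with ADP, 130 uM final. Kinase-Glo Plus luminescence was read after 45 min at RT.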
# Giardia growth – blocks growth of Giardia lamblia trophozoites | shares compounds with Giardia FBPA inh-1 | Giardia lamblia trophozoite growth inhibition | Potency, µM (series often up to 57.5 µM), for inactives: top-dose activity change, negative = inhibition, hits mostly inhibitors | 1,500 tested, 5% active | AID 2785;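 further: potency means the concentration at half of the fitted maximal effect; trophozoites exposed to compound for 48 h at 37 °C; on the % scale 0 is the no-effect control and ±100 the full control effect; nearly all actives have a fitted effect of over 70% in size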
# Mammal cell tox – counter-screen for Giardia aldolase inhibitors: mammalian cell toxicity. Potency, µM (doses to about 57.5 µM), without a hit: at the highest dose viability change, negative = toxicity, actives largely listed as inhibitors. shares compounds with Giardia FBPA inh-1. 1,500 tested, 4% active. mammalian cell viability counter-screen, qHTS;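 further: Chinese hamster ovary cells used as mammalian cytotoxicity surrogate; viability measured as cellular ATP by luminescence; potency means the concentration at half of the fitted maximal effect; compound exposure lasted 48 h before reading; on the % scale 0 is the no-effect control and ±100 the full control effect; nearly all actives have a fitted effect of over 60% in size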
# Giardia FBPA inh-2 – confirmation of Giardia fructose-bisphosphate aldolase inhibitors. purified Giardia aldolase enzyme activity, qHTS. Potency, µM (doses to about 57.5 µM), for inactives: at the highest dose activity change, negative = inhibition, usual class: inhibitors. 1,500 tested, 5% active. shares compounds with Giardia FBPA inh-1; further: potency means the concentration at half of the fitted maximal effect; on the % scale 0 is the no-effect control and ±100 the full control effect; nearly all actives have a fitted effect of over 45% in size
# Rabbit FBPA inh – blocks rabbit muscle aldolase in Giardia aldolase selectivity test; Rabbit muscle FBPA enzyme inhibition, selectivity counter-screen; shares compounds with Giardia FBPA inh-1; AID 2794; 1,500 tested, 4% active; Potency, µM (top dose mostly 57.5 µM), without a hit: at the highest dose activity, negative = inhibition, hits mostly inhibitors; further: potency means the concentration at half of the fitted maximal effect; on the % scale 0 is the no-effect control and ±100 the full control effect; nearly all actives have a fitted effect of over 60% in size
# Target sequence (P00883 whole entry, looked up): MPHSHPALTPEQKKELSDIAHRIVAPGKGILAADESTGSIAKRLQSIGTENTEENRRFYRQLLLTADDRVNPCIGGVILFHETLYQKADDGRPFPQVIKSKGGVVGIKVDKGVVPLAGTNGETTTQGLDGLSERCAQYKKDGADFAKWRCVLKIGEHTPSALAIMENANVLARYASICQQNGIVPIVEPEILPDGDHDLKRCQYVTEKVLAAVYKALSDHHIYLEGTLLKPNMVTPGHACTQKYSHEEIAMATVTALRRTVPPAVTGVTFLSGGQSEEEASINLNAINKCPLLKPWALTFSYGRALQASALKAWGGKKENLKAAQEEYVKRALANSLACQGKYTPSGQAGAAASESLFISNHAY
# GAPDH coupling – counter-screen for Giardia aldolase inhibitors: GAPDH coupling enzyme. shares compounds with Giardia FBPA inh-1. GAPDH coupling enzyme counterscreen, biochemical, qHTS. Potency, µM (titrated, usually from 57.5 µM), inactives show at the highest dose activity change, negative = inhibition, most hits filed as inhibitors. 1,500 tested, 6% active; further: potency means the concentration at half of the fitted maximal effect; on the % scale 0 is the no-effect control and ±100 the full control effect; nearly all actives have a fitted effect of over 55% in size
# The depositor's hits bear a star; ? = inconclusive; . = no result shown; [ ] = remark or other dose. The entries come from a sample that favours hits as a whole. Unless noted, the call rests on the fitted dose curve; in most records, active means well fitted curve in the direction sought with a large enough effect; inconclusive means small, poorly fitted or top-dose-only effect, or another doubt; inactive means no such curve, though single readings can be large; an effect the other way counts as inactive or inconclusive.
SMILES,RE007 growth inh,LmPK inh,Cycloheximide cs,Giardia FBPA inh-1,Shiga inhibitor,Tb PYK inh,Giardia growth,Mammal cell tox,Giardia FBPA inh-2,Rabbit FBPA inh,GAPDH coupling
O=C(NC(=S)Nc1ccc2oc(=O)ccc2c1)c1cccc(Cl)c1,-1%,1%,-2,10µM*,-6,0%,20µM*,11%,-1%,11%,6%
COc1cc(-c2nc(S(=O)(=O)c3ccc(C)cc3)c(N3CCOCC3)o2)cc(OC)c1OC,39%,1%,1,35µM*,-8,5%,?,-22%,3%,10%,6%
Cc1ccc(C)c(CN2C(=O)c3ccccc3S(=O)(=O)c3ccc(C(=O)N4CCN(c5ccccc5F)CC4)cc32)c1,.,.,.,.,.,1%,.,.,.,.,.
Cc1nn(-c2ccccc2)c(N)c1Sc1cccc([N+](=O)[O-])c1,-4%,1%,11,-14%,2,?,.,.,.,.,.
C/C(=N\NC(=S)NC1CCCCC1)c1cccc(C(F)(F)F)c1,-9%,-2%,-1,1%,3,0%,.,.,.,.,.
CCc1ccc(OCc2nc(-c3ccc(OC)cc3)no2)c(Br)c1,.,.,.,.,.,0%,.,.,.,.,.
CCOC(=O)c1ccccc1NC(=O)CSc1nc2[nH]ncc2c(=O)[nH]1,6%,.,.,.,.,11%,.,.,.,.,.
O=C(N/N=C/c1ccccn1)C(=O)N1CCCCCC1,-7%,-5%,-3,18µM*,1,0%,20%,0%,7%,1%,4%
NS(=O)(=O)c1ccc(-c2ccc(/C=C3\NC(=S)NC3=O)o2)cc1,-25%,-2%,-2,16µM*,-6,?,?,1%,-25%,-15%,-7%
Clc1ccc(Cn2nnc(-c3ccc(CN4CCOCC4)cc3)n2)cc1,15%,0%,0,2%,-24,0%,.,.,.,.,.
COc1nc(N/N=C/c2ccc(-c3ccccc3[N+](=O)[O-])o2)nc(N2CCOCC2)n1,.,-2%,70*,4.5µM*,110*,-14%,-33%[38.3 µM],-7%,?,?,40µM*
CCc1cc(-c2n[nH]c(=S)n2N)n(C)n1,12%,-3%,-3,10µM*,-12,-11%,?,0%,1%,1%,8%
COc1ccc(Cl)cc1NC(=O)CN(C)C(=O)c1ccc(COc2ccccc2)cc1,11%,.,.,.,.,-3%,.,.,.,.,.
CS(=O)(=O)c1ccc2nc(NC(=O)CN3CCOCC3)sc2c1,9%,4%,-1,4.5µM*,.,0%,?,-4%,2%,6%,3%
NS(=O)(=O)c1ccc(NC(=S)NC(=O)c2cccs2)cc1,8%,1%,9,18µM*,28,-3%,?,7%,7%,5%,4%
c1ccc2[nH]c(C3CC3)nc2c1,1%,-2%,-2,-10%,1,-3%,.,.,.,.,.
O=C(NC(=S)N1CCN(Cc2ccccc2)CC1)c1cccnc1,-6%,-12%,-2,18µM*,-14,?,?,12%,2%,3%,8%
CCn1c(Cc2ccc(OC)cc2)nnc1SCc1nc2ccccc2c(=O)[nH]1,40%,-4%,0,4%,-5,-5%,.,.,.,.,.
COc1cc(C(=O)O/N=C2\C=CC(=O)C=C2C)cc(OC)c1OC,-15%,-3%,-2,4µM*,-6,-18%,-13%[38.3 µM],?,28µM*,32µM*,32µM*
Cc1ccc(CNC(=O)c2ccc3c(c2)N(Cc2cccc(Cl)c2)C(=O)CS3)cc1,.,.,.,.,.,1%,.,.,.,.,.
Cc1cccc(NC(=O)CSc2nc(C)cc(C)c2C(=O)Nc2ccc(Cl)cc2)c1,.,.,.,.,.,5%,.,.,.,.,.
CCOC(=O)Cc1csc(NC(=S)NC(=O)c2cc(OC)c(OC)c(OC)c2)n1,22%,3%,-4,20µM*,-6,0%,-27%,-7%,-11%,-3%,2%
CCOC(=O)N1CCN(Cc2ccc3ccccc3c2)CC1,-11%,1%,-2,25µM*,-6,17%,9%[10.4 µM],9%,3%,8%,2%
Nc1nnnn1CC(=O)N/N=C/c1ccccn1,-1%,-5%,1,18µM*,-8,3%,-15%,0%,2%,2%,-1%
COc1cc(C(=O)NC(=S)N2CCCCCC2)cc(OC)c1OC,-21%,1%,1,16µM*,25,-7%,?,-6%,-3%,3%,10%
SMILES,RE007 growth inh,LmPK inh,Cycloheximide cs,Giardia FBPA inh-1,Shiga inhibitor,Tb PYK inh,Giardia growth,Mammal cell tox,Giardia FBPA inh-2,Rabbit FBPA inh,GAPDH coupling
Cc1ccsc1C(=O)NCc1ccc(F)cc1,9%,-1%,2,-3%,-5,9%,.,.,.,.,.
Cc1cccc(/N=C/c2c(O)ccc3oc4c(c23)CCCC4)n1,-13%,2%,-4,-1%,-1,4%,.,.,.,.,.
O=C(Cn1c(=O)n(-c2ccccc2)c(=O)c2c3c(sc21)CCCC3)Nc1ccc(F)cc1F,.,.,.,.,.,-9%,.,.,.,.,.
Cc1ccc2nc(-c3ccc(C)s3)c(Nc3ccc4c(c3)OCCO4)n2c1,.,.,.,.,.,4%,.,.,.,.,.
CC(=O)c1ccc(C2CC34CNS(=O)(=O)C3CC2O4)cc1 (stereo unspecified),.,.,8,1%,-3,.,.,.,.,.,.
Cc1ccc2oc(=O)c(/C=C(\O)c3ccco3)nc2c1,-9%,7%,17*,20µM*,14,2%,12%,8%,-17%,1%,-2%
CCCC(=O)NC(=S)NNC(=O)c1ccc([N+](=O)[O-])cc1,-5%,-14%,-3,?,-13,-24%,.,.,.,.,.
Cc1c(N=Nc2c(O)n(-c3ccc(Br)cc3)c(=O)[nH]c2=O)c(=O)n(-c2ccccc2)n1C,2%,0%,-2,16µM*,-15,-3%,?,10%,9%,0%,-6%
Cc1oc2c(c1C(=O)N1CCC(C)CC1)C(=O)c1ccccc1C2=O,-7%,-2%,1,?,16,0%,.,.,.,.,.
S=c1nc[nH]c2c1ncn2C1CCCO1 (stereo unspecified),-3%,4%,-5,2.5µM*,-18,-23%,17%[38.3 µM],32µM*,-4%,-5%,-5%

# Screens deposited in PubChem BioAssay by National Center for Advancing Translational Sciences (NCATS).
